21 compounds from PubChem BioAssay (NCATS) can be followed below.

Each structure is given as a SMILES string. Records with an inconclusive call do not appear. Activity calls are given as the source filed them. The call rests on the fitted dose curve; in most records, active means well fitted curve in the direction sought with a large enough effect; inconclusive means small, poorly fitted or top-dose-only effect, or another doubt; inactive means no such curve, though single readings can be large; an effect the other way counts as inactive or inconclusive.

Assay [1] in a line: qHTS of pediatric cancer cell lines to identify multiple opportunities for drug repurposing: Primary screen for U-2 OS cells (AID 1347096). Further: nearly all actives have a fitted effect of over 50% in size. In a few lines: (§1)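 Cells (500-1,000/well) in growth media were settled 5 h at 37 degrees C, then given compounds for 48 h. Viability was read as CellTiter-Glo luminescence. Primary runs used MIPE at 11 points (0.78 nM-46 µM) and NPC at 8 points (0.59 nM-46 µM); follow-ups used 11 points.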
(Quantitative high-throughput screening tests each substance at several concentrations.)

Assay [2] can be described thus: qHTS of pediatric cancer cell lines to identify multiple opportunities for drug repurposing: Primary screen for Saos-2 cells (AID 1347097). Further: nearly all actives have a fitted effect of over 40% in size. In a few lines:
(§2)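 Following a 5-hour attachment period, cells at 500-1,000/well received compounds and were cultured for 48 hours. CellTiter-Glo was added and luminescence read to estimate viable, metabolically active cells.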

Assay [3] in a line: qHTS of pediatric cancer cell lines to identify multiple opportunities for drug repurposing: Primary screen for LAN-5 cells (AID 1347100). The procedure, abridged:
as §1

Assay [4] in a line: qHTS of pediatric cancer cell lines to identify multiple opportunities for drug repurposing: Primary screen for Rh18 cells (AID 1347102). Further: nearly all actives have a fitted effect of over 65% in size. In a few lines: as §1
A short description of assay [5]: qHTS of pediatric cancer cell lines to identify multiple opportunities for drug repurposing: Primary screen for RD cells (AID 1347104). Further: nearly all actives have a fitted effect of over 55% in size. The procedure, abridged:
as §2

Assay [6] in a line: qHTS of pediatric cancer cell lines to identify multiple opportunities for drug repurposing: Primary screen for MG 63 (6-TG R) cells (AID 1347105). Further: nearly all actives have a fitted effect of over 50% in size. The procedure, abridged:
as §2

Assay [7] can be described thus: qHTS of pediatric cancer cell lines to identify multiple opportunities for drug repurposing: Primary screen for OHS-50 cells (AID 1347103). Further: nearly all actives have a fitted effect of over 40% in size. In a few lines:
(§3)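 Cells (500-1,000/well) rested 5 h, then received compounds for 48 h; metabolically active cells were measured by CellTiter-Glo luminescence. Final concentrations spanned up to 46 µM (MIPE, 11-point) or 0.59 nM-46 µM (NPC, 8-point) in primary screens, 11-point in follow-ups.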

Assay [8] is described as follows: qHTS of pediatric cancer cell lines to identify multiple opportunities for drug repurposing: Primary screen for SK-N-SH cells (AID 1347098). Further: nearly all actives have a fitted effect of over 65% in size. In a few lines: as §3
The nature of assay [9]: qHTS of pediatric cancer cell lines to identify multiple opportunities for drug repurposing: Primary screen for NB1643 cells (AID 1347099). Further: nearly all actives have a fitted effect of over 50% in size. In a few lines: as §2
The nature of assay [10]: qHTS of pediatric cancer cell lines to identify multiple opportunities for drug repurposing: Primary screen for BT-12 cells (AID 1347101). Further: nearly all actives have a fitted effect of over 25% in size. The procedure, abridged:
as §3
Potency means the concentration at half of the fitted maximal effect.

Regarding `O=C(O)[C@H](Cc1c[nH]c2ccccc12)N1C(=O)c2ccccc2C1=O`, the Potency result in assay [1], in assay [2], in [3], in assay [4], in assay [5] and in assay [6] was “inactive” in each case.

Consider `COc1ccc(C(=O)CC2(O)C(=O)Nc3c(Cl)ccc(Cl)c32)cc1` (stereo not drawn), for which the Potency result in assay [1] is “inactive”. For the same compound, the Potency in [2] was 2.09 µM (active); in assay [7], 4.32 µM (active); in [5], 5.9 µM (active).

With `Cc1c(C)n(Cc2ccc(-c3ccccc3C(=O)O)cc2)c2ccc(C(=O)N[C@@H](C)c3ccc([N+](=O)[O-])cc3)cc12`, the Potency result in assay [1] and in assay [4] was “inactive” each time. The Potency in [8] is 3.04 µM (active); in assay [9], 0.187 µM (active); in assay [10] it was 0.769 µM (active); in [7], 2.73 µM (active); in assay [5] it was 1.66 µM (active); in [6], 18.7 µM (active).

`COc1ccc(C=Cc2cc(OC)c(OC)c(OC)c2)cc1O`: the Potency result in assay [1], in assay [5] and in assay [6] was “inactive” throughout. Moreover, the Potency in assay [2] was 0.935 µM (active); in assay [3], 0.001 µM (active); in [7] it was 0.001 µM (active).

`Nc1ccn([C@@H]2O[C@H](CO)[C@H](O)C2(F)F)c(=O)n1`: the Potency entry in assay [1] and in assay [4] was “inactive” in each case. Besides, the Potency is 3.72 µM (active) in [2] and 0.469 µM (active) in assay [9].

As for `CCCCN1CCC(CNC(=O)c2c3n(c4ccccc24)CCCO3)CC1`, the Potency result in [1] is “inactive”. The Potency in assay [8] is 15.2 µM (active); in assay [5] it was 4.69 µM (active); in assay [6], 0.935 µM (active).

In the case of `Cc1cn2cc(C(=O)N(C)CCO)cc(N[C@@H]3CCOc4cccc(C)c43)c2n1`, the Potency entry in [1], in [2], in assay [9], in assay [10], in assay [4] and in assay [5] was “inactive” each time. In addition, the Potency result in [6] is “inactive”.

With `Cc1ccc(C(N)=O)cc1Nc1nccc(-c2cn(C(C)C)c3cnccc23)n1`, the Potency entry in assay [1], in assay [9] and in assay [4] was “inactive” each time. The Potency in assay [2] was 4.69 µM (active); in assay [10] it was 6.85 µM (active); in [5], 16.6 µM (active).

On to `Cc1cc(CN2CCN(c3c(Br)cnc4nc(-c5ccc(N6CCN(C)CC6)cc5)[nH]c34)CC2)no1`, for which the Potency entry in assay [1] is “inactive”. In addition, the Potency was 21.5 µM (active) in assay [8]; 16.6 µM (active) in [9]; 0.418 µM (active) in assay [3]; 20.9 µM (active) in [4]; 30.6 µM (active) in assay [7]; 26.4 µM (active) in [5]. Besides, in assay [6], the Potency is 18.7 µM (active).

`COC(=O)C1=C(C)NC(C)=C(C(=O)OCCN2CCN(C(c3ccccc3)c3ccccc3)CC2)C1c1cccc([N+](=O)[O-])c1` (stereo not drawn): the Potency entry in assay [1] and in [6] was “inactive” each time. Moreover, the Potency in assay [2] is 13.3 µM (active); in [9], 16.8 µM (active); in assay [4], 16.8 µM (active); in assay [7] it was 15.5 µM (active).

As for `CCc1cc2c(cc1N1CCC(N3CCOCC3)CC1)C(C)(C)c1[nH]c3cc(C#N)ccc3c1C2=O`, the Potency result in assay [1], in assay [8], in assay [10], in [4], in assay [5] and in [6] was “inactive” each time.

`CCC(=C(c1ccccc1)c1ccc(OCCN(C)C)cc1)c1ccccc1`: the Potency result in assay [1] and in assay [4] was “inactive” each time. The Potency was 18.7 µM (active) in assay [2] and 21.7 µM (active) in assay [7].

Regarding `CNC(=O)c1ccc(-c2cnc3ncc(Cc4ccc5ncccc5c4)n3n2)cc1F`, the Potency entry in assay [1], in assay [2], in assay [9], in assay [10], in assay [4] and in [7] was “inactive” throughout. Further, the Potency entry in [5] is “inactive”.

`CCC1=C[C@@H]2CN(C1)Cc1c([nH]c3ccccc13)[C@@](C(=O)OC)(c1cc3c(cc1OC)N(C)[C@@H]1[C@@](O)(C(=O)OC)[C@H](OC(C)=O)[C@]4(CC)C=CCN5CC[C@]31[C@@H]54)C2`: the Potency entry in [1] is “inactive”. In addition, the Potency in [2] is 0.0166 µM (active); in assay [9] it was 0.059 µM (active); in assay [3] it was 0.0093 µM (active); in assay [7], 0.0432 µM (active); in assay [5], 0.0187 µM (active).

In the case of `COC(=O)Nc1nc2ccc(C(=O)c3ccc(F)cc3)cc2[nH]1`, the Potency entry in assay [1] and in [4] was “inactive” throughout. The Potency in assay [2] was 0.526 µM (active); in assay [3], 0.209 µM (active); in assay [10], 1.72 µM (active); in [5] it was 0.743 µM (active); in assay [6], 0.59 µM (active).

Regarding `N#CCNC(=O)c1ccc(-c2ccnc(Nc3ccc(N4CCOCC4)cc3)n2)cc1`, the Potency result in assay [1] is “inactive”. The Potency is 12.1 µM (active) in assay [8], 16.6 µM (active) in assay [5] and 18.7 µM (active) in [6].

Regarding `Cn1c2cc(S(C)=O)sc2c2cnn(Cc3cccc(N)c3)c(=O)c21` (stereo not drawn), the Potency result in [1], in [9], in assay [3], in assay [10], in assay [4] and in [5] was “inactive” throughout. The Potency entry in assay [6] was “inactive”.

As for `O=C(O)Cn1nnc(-c2cc(N3CCC(Oc4cc(F)ccc4Br)CC3)no2)n1`, the Potency entry in [1], in assay [2], in [9], in [10], in [4] and in assay [6] was “inactive” each time.

For the compound `C=CC(=O)Nc1cccc(Oc2nc(Nc3ccc(N4CCN(C)CC4)cc3)ncc2Cl)c1`, the Potency in assay [1] was 4.69 µM (active); in [8], 3.83 µM (active); in assay [3], 2.64 µM (active); in assay [10], 17.2 µM (active); in [4] it was 3.72 µM (active); in [7], 3.06 µM (active). The Potency is 20.9 µM (active) in [5] and 7.43 µM (active) in assay [6].

For `C=CC(=O)N1CCC[C@@H](n2nc(-c3ccc(Oc4ccccc4)cc3)c3c(N)ncnc32)C1`, the Potency result in assay [1] is “inactive”. The Potency in [2] was 11.8 µM (active); in assay [9] it was 2.35 µM (active); in [4] it was 18.7 µM (active); in assay [5], 33.2 µM (active); in assay [6], 23.5 µM (active).

Take `COc1ccc(OC)c(-c2nnc3ccc(-c4ccc(OC)c(O[C@@H]5CCOC5)c4)nn23)c1`: the Potency was 29.6 µM (active) in assay [2]; 30.4 µM (active) in assay [8]; 18.7 µM (active) in assay [9]; 26.4 µM (active) in assay [3]; 9.68 µM (active) in assay [10]; 13.2 µM (active) in [4]. For the same compound, the Potency in assay [7] is 17.2 µM (active); in assay [5], 16.6 µM (active).
